# Screens: PubChem BioAssay, National Center for Advancing Translational Sciences (NCATS)
# Shiga inhibitor: inhibitors of Shiga toxin in Vero cells; Vero cells, Shiga toxin protein synthesis inhibition reporter; inhibition, % at 38.7 µM; actives 9.2% (n = 290,000); AID 2315; in the data active = inhibition mostly above about 28%, no sharp cut-off; inactive = mostly below about 43%; note: 0% is about no effect
# NS1 function inh: inhibitors of influenza NS1 protein function; Potency, µM (titrated, usually from 46.1 µM), without a hit: at the top dose activity, positive = more growth; actives 0.4% (n = 270,000); AID 2326; note: potency is the fitted concentration of half-maximal effect; actives are rising curves; nearly all actives have a fitted effect of over 50% in size
#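 S. cerevisiae expressing influenza A NS1, grown in glucose, washed, then diluted 1:100 into pH 6.0 -URA galactose medium with 23 nl compound. Growth recovery read as OD600; NS1-free strain serves as control.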
# Pf growth 48h: P. falciparum growth inhibition at 48 hours (one generation) | P. falciparum luciferase growth in erythrocytes, 48 h | Potency, µM (doses to about 28.7 µM), for inactives: at the top dose activity change, negative = inhibition, usual class: inhibitors | actives 5.9% (n = 310,000) | AID 504832; active = well fitted inhibition curve with a large enough effect; inconclusive = small, poorly fitted or top-dose-only effect, or another doubt; inactive = no such curve, though single readings can be large or run the other way; note: potency is the fitted concentration of half-maximal effect; % is set by controls: 0 for no effect and ±100 for the full control effect
#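 Luciferase-expressing parasites in RBCs, 2% Hct / 0.1% parasitemia final; RPMI 1640 + 0.5% Albumax; 37 C, 5% CO2, one generation; luminescence read-out, lower signal = inhibition.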
# Pf growth 96h: P. falciparum growth inhibition at 96 hour, primary screen for plastid delayed-death inhibitors; P. falciparum luciferase reporter growth, 96 h; Potency, µM (highest dose often 28.7 µM), for the others: at the highest dose activity change, negative = inhibition, usual class: inhibitors; actives 6.9% (n = 320,000); AID 504834; active = well fitted inhibition curve with a large enough effect; inconclusive = small, poorly fitted or top-dose-only effect, or another doubt; inactive = no such curve, though single readings can be large or run the other way; note: potency is the fitted concentration of half-maximal effect; % is set by controls: 0 for no effect and ±100 for the full control effect
#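 Luminescence readout: decreased luciferase signal marks inhibited growth of reporter-expressing P. falciparum in infected red cells (2% hematocrit, 0.05% parasitemia final), exposed to compound two generations (96 h, 37 C, 5% CO2).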
# SARS PLpro yeast: inhibitors of SARS-CoV papain-like protease in yeast; actives 0.19% (n = 330,000); Potency, µM (series often up to 32.9 µM), without a hit: at the highest dose activity, positive = growth rescue, actives largely listed as activators; S. cerevisiae expressing SARS-CoV PLpro, growth rescue; note: potency is the fitted concentration of half-maximal effect; 0% is about no effect; nearly all actives have a fitted effect of over 55% in size
# CHX counter: counter-screen hit for Shiga toxin inhibitors, cycloheximide | cell reporter, cycloheximide protein synthesis inhibition counterscreen | max response, % | actives 12% (n = 300,000); in the data active = max response mostly above about 13%, no sharp cut-off; inactive = mostly below about 14%; note: read at 38.3 µM for the half of the compounds with a filed dose; 0% is about no effect
# Numbers without * were called inactive; u = inconclusive; x = no result given. Most compounds without a hit are left out; they make up all but 21% or so of the library. Unless noted, calls come from the whole dose curve.
SMILES,Shiga inhibitor,NS1 function inh,Pf growth 48h,Pf growth 96h,SARS PLpro yeast,CHX counter
Cc1cc(C(=O)OCC(=O)Nc2ccccc2[N+](=O)[O-])c2ccccc2n1,20,-12%,u,6%,19%,-4
COc1ccc(CNC(=O)/C=C/c2ccc(OCCCF)cc2)cc1,60,-20%,u,14%,1%,14
Cc1ccc(C)c(NC(=O)c2cc(=O)c3ccccc3o2)c1,17,-34%,117%,13µM*,-37%,33*
CC1=C(C(=O)Nc2ccc(Cl)cc2)C2(CCCCC2)C(C(N)=O)C(=S)N1 (stereo not drawn),-5,0%,-7%,-2%,13%,-2
O=C(NC12CC3CC(CC(C3)C1)C2)N1CCN(c2ccccn2)CC1,14,-12%,12µM*,2%,-1%,-1
CCCn1c(-c2cccs2)nc2ccccc21,18,-122%,-17%,u,-6%,20
CON(C)S(=O)(=O)c1cccc(C(=O)N(CC(=O)Nc2ccccc2C(F)(F)F)Cc2ccco2)c1,x,x,x,x,-2%,x
COc1ccc(-c2cc(C(=O)Nc3ccccc3)on2)cc1,124*,9%,230%,423%,0%,19*
Cc1cc(OCc2nc(-c3ccc(NC(=O)c4cccnc4)cc3)no2)ccc1Cl,10,19%,u,u,5%,0
CCCOc1cc(C)c(S(=O)(=O)n2ccc(C)n2)cc1C,-3,-47%,-40%,x,x,2
N#Cc1ccsc1NC(=O)CSc1ncnc2ccccc12,12,19%,-2%,x,2%,15*
COc1ccc(C(=O)Nc2ccccc2[N+](=O)[O-])cc1S(=O)(=O)N1CCOCC1,-8,-16%,-14%,u,2%,-1
O=C(NCCCN1CCCC1=O)c1csc2ccccc12,17,1%,16%,x,3%,12*
CSc1c(C#N)sc(=S)n1-c1ccc(C)cc1,-6,3%,u,10µM*,0%,-2
CC(C)N1CC(O)=C(c2nc3ccccc3[nH]2)C1=N,77*,-19%,78%,18%,1%,52*
Cc1cccc(C(=O)OCC(=O)c2ccc3c(c2)OCO3)c1O,78*,-3%,297%,330%,-7%,71*
COC(=O)CCNC(=O)Cc1ccc(S(=O)(=O)N2CCCCC2)s1,x,x,u,5%,1%,x
COc1cc(NC(=O)COC(=O)/C=C/c2c(C)nn(-c3ccc(F)cc3)c2Cl)cc(OC)c1,10,-7%,-16%,-1%,-7%,2
CC(=O)Nc1ccc2oc(-c3cc(F)c(F)cc3Cl)nc2c1,181*,-1%,86%,u,-2%,32*
O=[N+]([O-])c1cccc(/C=N/n2cnnc2)c1O,-13,-42%,17%,250%,-39%,4
Cc1ccccc1OCC(O)CN1CCN(CCN2C(=O)c3cccc4cccc(c34)C2=O)CC1 (stereo not drawn),-22,-4%,0%,u,-7%,-2
COc1ccc(Cc2nc(-c3ccncc3)no2)cc1,85*,-2%,u,u,1%,37*
COc1ccc(OCC(=O)N/N=C/C=C/c2ccccc2)cc1,-6,-2%,21%,17%,28%,9
O=C(/C=C/c1ccc(Cl)cc1)N1CCN(c2ccc([N+](=O)[O-])c(N3CCOCC3)c2)CC1,-10,5%,u,10µM*,-8%,-1
Cc1ccc(C(=O)NC(=S)NNC(=O)c2ccccc2O)cc1,54*,-45%,x,-6%,4%,19*
SMILES,Shiga inhibitor,NS1 function inh,Pf growth 48h,Pf growth 96h,SARS PLpro yeast,CHX counter
COc1ccc(C(=O)N2CCN(C3CCN(Cc4ccccc4)CC3)CC2)cc1OC,-9,2%,x,-36%,2%,-3
CC(=O)c1sc(NC(=O)c2oc3ccc(F)cc3c2C)nc1C,x,x,398%,411%,5%,x
CCC(=O)Nc1ccc2oc(-c3ccccc3Br)nc2c1,122*,-154%,36%,-6%,-26%,49*
Cc1ccc(S(=O)(=O)N2CCN(C(=O)c3ccc(N4CCCC4)c([N+](=O)[O-])c3)CC2)cc1,20,19%,u,8.3µM*,3%,-3
CCc1noc(C)c1C(=O)N1CC(C)OC(C)C1 (stereo not drawn),-26,2%,15%,16%,-15%,-3
Cc1ccccc1NC(=S)NNC(=O)c1ccoc1C,48*,1%,121%,160%,0%,35
CCCCn1c(SCC(=O)NC2CC2)nc2ccccc2c1=O,-8,-12%,75%,-3%,-5%,-1
Cc1c(S(=O)(=O)NC2CCCCCC2)c(=O)n(C)c(=O)n1C,x,x,2%,4%,2%,x
